esBAF inh: Bmi1 luciferase reporter increase in mESCs, primary screen, esBAF inhibitor project, mouse ES cells, Bmi1 luciferase knock-in, single point; 24 h; 100% = twice the neutral-well signal; reporter increase, % at 12.5 µM; actives 2% (n = 350,000); in the data active = activation above about 40%; inconclusive = no clear call, values can overlap the other calls;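 note: a rise in the Bmi1 reporter signal indicates esBAF inhibition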
rRNA inh HTS: reduced GFP signal of wild-type E. coli, primary screen, bacterial rRNA inhibitor project, GFP/RFP fluorescence, OD600, single point; E. coli WT GFP vs humanized-ribosome RFP mutants, 24 h; stronger effect = lower value; DMSO median 0, no signal -100; GFP signal change (wild-type ribosome), % (no concentration beside the values); AID 720706, 2013; actives 1.6% (n = 350,000);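 active = significant combined selectivity score with lowered wild-type GFP, culture density cut under 30%, mutant RFP and density less affected; inactive = any of these conditions unmet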
Wnt bcat act: Wnt/beta-catenin pathway activators, primary screen, cell-based, plate reader, single point; activation, % at 9.35 µM; actives 1.2% (n = 300,000); Wnt/beta-catenin reporter cell assay, activator; in the data active = activation above about 30%, passing the limit was not always enough; inconclusive = no clear call, values can overlap the other calls
MITF act: activators of MITF-driven TRPM1 promoter reporter, primary screen, cell-based, SK-MEL-5, luciferase, single point; SK-MEL-5 TRPM1-promoter luciferase, 24 h; % of positive control, neutral wells = 0; activation, % at 12.5 µM; actives 0.75% (n = 300,000); AID 588334, 2011;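 active = mean activation of at least 80% with every replicate also reaching 80%; inconclusive = mean reaches 80% but some replicate falls short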
MLL AF4-AF9 inh: inhibitors of AF4 peptide binding to AF9, primary screen, biochemical, AlphaScreen, biotin-AF4 peptide, FLAG-AF9, single point; inhibition, % at 10 µM; actives 0.47% (n = 350,000);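 active = every replicate reaching a set inhibition limit, whatever the replicate mean, cut at about 25% in these data; inconclusive = mean inhibition reaches that limit but some replicates miss it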
Target sequence (P42568 whole entry, looked up): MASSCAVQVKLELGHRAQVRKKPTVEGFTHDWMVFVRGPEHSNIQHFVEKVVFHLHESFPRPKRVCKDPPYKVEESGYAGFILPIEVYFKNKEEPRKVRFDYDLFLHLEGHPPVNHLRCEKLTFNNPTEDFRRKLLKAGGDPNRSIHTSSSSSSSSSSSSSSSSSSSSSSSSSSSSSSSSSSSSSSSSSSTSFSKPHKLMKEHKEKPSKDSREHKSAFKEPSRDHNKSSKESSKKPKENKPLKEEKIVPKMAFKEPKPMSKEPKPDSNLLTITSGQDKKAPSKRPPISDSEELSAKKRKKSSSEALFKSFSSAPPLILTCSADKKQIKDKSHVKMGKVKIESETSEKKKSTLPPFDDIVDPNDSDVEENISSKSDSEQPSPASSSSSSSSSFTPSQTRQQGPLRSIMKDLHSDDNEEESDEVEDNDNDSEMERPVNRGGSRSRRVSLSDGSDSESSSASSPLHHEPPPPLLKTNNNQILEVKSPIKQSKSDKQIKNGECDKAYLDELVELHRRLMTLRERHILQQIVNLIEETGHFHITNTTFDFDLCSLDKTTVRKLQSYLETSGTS
Alpha interfer: AlphaScreen signal interference counter-screen, dose response, artefact control, biochemical, cherry-picked samples, luminescence. shares compounds with MLL AF4-AF9 inh. AC50, µM (series often up to 12 µM). actives 45% (n = 530); cut-off not given, nearly all actives have AC50 up to about 14 µM
AID977621: growth inhibition of wild-type GFP E. coli, dose response, H69 mutant RFP, cherry-pick; shares compounds with rRNA inh HTS; E. coli wild-type GFP strain growth, fluorescence, 24 h; activity change, negative = inhibition at 50 µM; 1,900 tested, under 10 active;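 active = Wild-type ribosome reporter drop at least double the humanized mutant ribosome reporter drop, growth loss under a set limit; inconclusive = no clear call, values can overlap the other calls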;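 note: wild-type GFP and H69 mutant RFP strains grown together 50/50 in each well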
Hits are given with their value; . = inactive; ? = inconclusive; / = no result shown. A selection: hits, their analogues and other compounds. The true share with any hit is near 3.7%.

SMILES | esBAF inh | rRNA inh HTS | Wnt bcat act | MITF act | MLL AF4-AF9 inh | Alpha interfer | others
CC[n+]1c(/C=C/C=C/c2ccc(N(C)C)cc2)sc2ccccc21 | / | . | . | / | 86 | 1µM
CCN(CC)c1ccc(C(=C2C=CC(=[N+](CC)CC)C=C2)c2ccccc2)cc1 | / | -56 | . | . | 76 | 1.1µM
COC(=O)c1c(C)n(Cc2ccccc2)c2ccc(O)cc12 | . | . | . | . | . | /
COc1cc2c(c(OC)c1OC)-c1ccc(O)c(=O)cc1[C@@H](N)CC2 | . | / | . | . | 48 | 7.6µM
CC(=O)OC1N=C(c2ccccc2Cl)c2cc(Br)ccc2NC1=O (stereo not drawn) | / | -20 | . | . | / | / | AID977621=.
CCOC(=O)[C@]12Cc3ccccc3[C@H]1N(C(C)C)C(=O)c1cc(OC)ccc12 | / | . | . | / | . | /
CN(C)c1ccc(/C=C/C=C/c2sc3ccccc3[n+]2C)cc1 | / | . | . | / | 61 | 3.7µM
CC1CCC(NC(=O)CNC(=S)N2CC3CC(C2)c2cccc(=O)n2C3)CC1 (stereo not drawn) | . | . | . | . | . | /
CC[n+]1c(/C=C/N(C)c2ccccc2)sc2ccc(Cl)cc21 | . | / | . | . | / | /
CN(C)c1ccc(/C=C/c2cc[n+](C)c3ccccc23)cc1 | . | . | . | . | 41 | 2.9µM
CCCCn1c(NS(=O)(=O)c2ccc(C)cc2)c(C(=O)OCC)c2nc3ccccc3nc21 | / | -22 | . | . | . | / | AID977621=?
CN1CCC(OC(=O)C2c3ccccc3Oc3ccccc32)CC1 | . | / | . | / | / | /
CN1C2CCC1CC(OC(=O)CCN1CCCC1)C2 (stereo not drawn) | . | / | . | . | . | /
CN(C)c1ccc(Cc2ccc(N(C)C)cc2)cc1 | . | . | . | / | 46 | 9.3µM
CC1(C)CC(Nc2ccc(Nc3ccccc3)cc2)CC(C)(C)N1 | / | . | . | . | 76 | 13µM
C[C@]12CCC3C(CC[C@H]4C[C@@H](O)CC[C@]34C)[C@H]1CC[C@H]2O (stereo partly drawn) | . | -20 | . | . | . | / | AID977621=.
CN(C)c1ccc([P+](=O)c2ccc(N(C)C)cc2)cc1 | / | . | . | . | . | /
CC12CCCCC1=[N+]([O-])CN2O (stereo not drawn) | . | / | . | / | / | /
COc1ccc(CN2Cc3cc(-c4ccc(OC)cc4)ccc3-n3nncc3C2)cc1 | . | . | . | / | . | /
Cc1cccn2c(=O)c3c(nc12)N1CCCCC1C1(C3)C(=O)N(C)C(=O)N(C)C1=O (stereo not drawn) | / | / | . | / | . | /
O=S(=O)(c1ccccc1)N1CC1c1ccccc1 (stereo not drawn) | / | / | / | . | / | /
CCOC(=O)[C@]12Cc3ccccc3[C@H]1N(C)C(=O)c1cc(OC)ccc12 | / | -20 | . | / | . | / | AID977621=.
COc1c(O)cc2c(c1OC)-c1ccc(OC)c(=O)cc1C(NC(C)=O)CC2 (stereo not drawn) | / | . | . | / | . | /
CCN(CC)P(=O)(NC(=O)c1cccn1C)N(CC)CC | / | . | . | . | . | /
NC(N)=N/N=C/c1cn(-c2ccccc2)nc1-c1cccs1 | / | . | . | . | 31 | .
O=C(CCN1CC1)OCCOC(=O)CCN1CC1 | . | . | . | . | ? | .
CCOC(=O)c1c(C)n(Cc2ccccc2)c2ccc(O)cc12 | / | -27 | . | . | . | / | AID977621=.
N#CC1=C(N)Oc2c(c(=O)sc3ccccc23)C1c1cccnc1 (stereo not drawn) | . | . | . | . | . | /

Screening data: PubChem, Broad Institute
